We go through one molecule from PubChem BioAssay AID687009 (National Center for Advancing Translational Sciences (NCATS), 2013).

This experiment has as its target Lysine-specific histone demethylase 1A (Homo sapiens) (UniProt O60341). As to the kind of experiment: qHTS Assay for Inhibitors of Human Jumonji Domain Containing 2E (JMJD2E): Counterscreen with LSD1. Conditions: Amplex Red/HRP fluorescence; series mostly up to 57.1 µM. The text has this: The fine interplay among methylation states of several lysine residues on the tails of histone proteins is a major determinant of the transcriptional state of the associated DNA coding regions and is commonly referred to as the histone code. Histone lysine demethylases catalyze the removal of methyl groups from methylated lysine sidechains on histones H3 and H4, thus antagonizing the reactions catalyzed by histone lysine methyltransferases. […] In search for novel inhibitors of JMJD2E demethylase, a member of the largest set of histone demethylases belonging to the Fe(II) and 2-oxoglutarate oxygenase (2OG) superfamily, we performed a quantitative high-throughput screen (Inglese 2006) by using an assay which utilizes a trimethylated peptide substrate corresponding to a fragment of histone H3 (sequence ARKme3STGGK) with detection of the formaldehyde co-product in real time by a formaldehyde dehydrogenase (FDH) coupled reaction. […]
The assay was performed in a buffer containing 10 mM HEPES, Na pH 7.5, 5 mM MgCl2, 50 mM KCl, 0.01% Nonidet P-40, and 0.1% BSA. […] The plate was then centrifuged at 1,000 rpm for 15 seconds, and the fluorescence intensity was recorded on a ViewLux High-throughput CCD imager (Perkin-Elmer) using standard TAMRA optics (525 nm excitation and 598 nm emission). The plate was then incubated for 30 min at room temperature, and a second read on the ViewLux was performed. […]
(qHTS replaces the single test concentration by a dilution series.)

Molecules are shown by their SMILES. Records with an inconclusive call do not appear. Active and inactive are the calls of the source. Calls follow the shape of the dose curve; as a rule, active = well fitted curve in the direction sought with a large enough effect; inconclusive = small, poorly fitted or top-dose-only effect, or another doubt; inactive = no such curve, though single readings can be large or run the other way.

With `CN1CCN(c2cnc3c(O)ccc(C(=O)O)c3c2)CC1`, the call was inactive.
